# “And” between values parts separate entries of the source, which are not always exact repeats. Equal values may be shown once. About 83,000 compounds went through this panel and 20% of them were active in at least one assay; those are over-represented in the sample as a whole.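 Values shown are percent growth following 48 h exposure of cells in 96-well plates to a single concentration of compound; below 10 was considered active.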 The source made the active and inactive calls.
# System: HL-60(TB) leukemia
# Experiment: NCI-60 one-dose screen, 48 h (100 = growth as untreated, 0 = no growth, -100 = all killed)
# Settings: 10 µM unless noted
row,SMILES,growth
1,C=CCn1c(SCC(=O)Nc2ccc(C(=O)/C=C/c3ccc(Cl)cc3)cc2)nnc1-c1c[nH]c2ccccc12,87.5% (inactive)
2,Cc1cccc2sc(/N=C(\N)C(Br)Br)nc12,0.778% (active)
3,CC(C)C(/C=C/c1[nH]ncc1-c1cc(Cl)ccc1O)N1CCOCC1 (stereo not given),93.5% (inactive)
4,CS(=O)(=O)c1ccc2c(c1)c1c(n2Cc2ccc(Cl)cc2)CCCC1,70.5% (inactive)
5,O=C(NNc1nc2cc(F)cc(F)c2n2cccc12)c1cnccn1,-25% (active)
6,C#Cc1nc(/C=C/C(=O)c2nccn2C)cs1,-40.3% (active)
7,C#Cc1cc(C(=O)Nc2ccc(CNCCN3CCOCC3)c(C(F)(F)F)c2)ccc1C,86% (inactive)
8,CS(=O)(=O)c1nccc(-c2c(-c3cccc(OCc4ccc(Cl)c(C(F)(F)F)c4)c3)nc3sccn23)n1,12.5% (inactive)
9,CCCC(=O)NC(c1cccc(N(C)C)c1)c1cc(C)c2cccnc2c1O (stereo not given),0.32% (active)
10,CNC(=O)c1cc(Oc2ccc3nc(NC(=O)c4cc(C)cc(C)c4)sc3c2)ccn1,70.4% (inactive)
11,N/C(=N\c1nc2c(Cl)cc(Cl)cc2s1)C(Cl)(Cl)Cl,4.49% (active)
12,C#C[C@]1(O)CC[C@H]2[C@@H]3CC=C4c5sc(C6CCOCC6)nc5CC[C@]4(C)[C@H]3CC[C@@]21C,56.7% (inactive)
13,CC1COc2c(N3CCN(C)CC3)c(F)cc3c(=O)c(C(=O)N/N=C/c4cc[nH]c4)cn1c23 (stereo not given),20.3% (inactive)
14,NC(=O)c1cc(-c2ccc3ncnc(N4CCc5cc(F)c(Cl)cc54)c3c2)cnc1N,-4.97% (active)
15,Cc1cc2nc3c4cc(C#N)ccc4n(CCN(C)C)c3nc2cc1C,-35.7% (active)
16,COc1ccc(NC(=O)CSc2nnc(-c3ccc4nc(-c5ccc(OC)c(OC)c5)[nH]c4c3)o2)cc1OC,111% (inactive)
17,COc1ccccc1-n1cc(C#N)c(N)c1C(=O)c1ccc(Br)cc1,35.8% (inactive)
18,CC(C)=CCc1c2c(c(O)c3c1O[C@]14C(=C[C@@H]5C[C@H]1C(C)(C)O[C@@]4(C/C=C(/C)C(=O)O)C5=O)C3=O)CC(O)C(C)(C)O2 (stereo not given in full),-17.2% (active)
19,O=C(CN1CCN(c2cc(=O)n(-c3ccccc3)c3ccccc23)CC1)Nc1nc(-c2ccccc2)cs1,37.1% (inactive)
20,CC(C)(C)OC(=O)NCc1ccc(CNc2c([N+](=O)[O-])cnc3ccccc23)cc1,49.1% (inactive)

row,SMILES,growth
1,Oc1ccc(CSc2nnc(-c3ccc(Cl)cc3)n2-c2ccccc2)c2cccnc12,23.6% (inactive)
2,Cn1c(SCC(=O)c2ccc(F)cc2)nc2ccccc2c1=O,97.9% (inactive)
3,COc1cc(OC)c(C2SCC(=O)N2Nc2ncnc3ccccc23)cc1OC (stereo not given),103% (inactive)
4,COc1ccc(OC)c(CCn2cncc2-c2c[nH]c3ccc(Cl)cc23)c1,7.06% (active)
5,COc1ccc(C(=O)n2cc(C=O)c3ccccc32)cc1,93.7% (inactive)
6,COc1cc(-c2ccc3ncnc(NCc4ccccc4)c3c2)cnc1OC,66% (inactive)
7,O=C(Nc1cccc(-c2nc(-c3ccc(NC(=O)c4cccnc4)cc3Cl)no2)c1)Nc1ccc(NC(=O)C2CC2)c(C(F)(F)F)c1,-41.5% (active)
8,CS(=O)(=O)c1ncc(-c2ccccc2)cn1,103% (inactive)
9,COc1cc2nc(Cl)nc(Nc3cccc(C4=Nc5c(N)nc(N)nc5NC(c5ccc6c(c5)OCO6)C4)c3)c2cc1OC (stereo not given),68.4% (inactive)
10,CCOC(=O)c1c(Nc2ccccc2)nn2c(-c3ccc(OC)cc3)ccnc12,77.3% (inactive)
11,CN1CCN(Cc2ccc(NC(=O)c3cncc(C#Cc4cnc5ccc(OCCCS(C)(=O)=O)nn45)c3)cc2C(F)(F)F)CC1,-6.31% (active)
12,O=C(CCCCCCN1CC(=O)N2[C@@H](c3ccc(Cl)c(F)c3)c3[nH]c4ccccc4c3C[C@H]2C1=O)NO,85.1% (inactive)
13,COc1ccc(/C=N/NC(=O)c2c(N)nn(C)c2Nc2ccccc2)cc1Oc1ccccc1,100% (inactive)
14,COc1cc2cc(Oc3ccc(NC(=O)Nc4cc(C(F)(F)F)cc(C(F)(F)F)c4)cc3)c(C)nc2cc1OCCN(C)C,109% (inactive)
15,O=C1Nc2cc(Cl)ccc2/C1=C\c1ccc(OCc2ccccc2)cc1,113% (inactive)
16,CN(C)CCCOc1c2ccc(Cl)cc2nc2c1oc1ccc(Cl)cc12,18.9% (inactive)
17,CN1CCN(c2ccc(Nc3nc(NCCNC(=O)c4ccc(F)cc4)c4sccc4n3)cc2)CC1,34.3% (inactive)
18,Cc1nc2ncc(-c3ccc4ncnc(NCc5ccccc5)c4c3)cc2[nH]1,109% (inactive)
19,CC1(C)[C@@H](O)CC[C@]2(C)[C@H]3CC[C@@H]4[C@H]5[C@H](C(=O)/C=C\c6ccccn6)CC[C@]5(O)CC[C@@]4(C)[C@]3(C)CC[C@@H]12,-24.5% (active)
20,C/C=C/CC(C)C(O)[C@H](NC(=O)[C@@H]1CCCN1C(=O)[C@](C)(CC)NC(=O)CCCCCCCCC)C(=O)N[C@@](C)(CC)C(=O)N[C@@H](CCC(N)=O)C(=O)N[C@H](CCC(N)=O)C(=O)NC(C)(C)C(=O)NC(C)(C)C(=O)N[C@@H](CCC(N)=O)C(=O)N[C@H](CC(C)C)C(=O)N[C@H](CO)CC(C)C (stereo not given in full),52.5% (inactive) and -38.8% (active)

# Source: PubChem BioAssay (NCI)
